Source: PubChem BioAssay (several laboratories)
tim10-1 inh = growth inhibitors of tim10-1 mutant yeast, primary screen, luminescence, uHTS; S. cerevisiae tim10-1 ts strain growth, BacTiter-Glo, 24 h; inhibition, % at 20 µM; 330,000 compounds, 2.2% hits; AID 463190, 2010;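 active = inhibition of at least 40%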;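 note: mutant grown at 25 °C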
TIM10 inh = growth inhibitors of isogenic TIM10 control yeast, primary screen, counter-screen for tim10-1 yeast inhibitor project, luminescence, uHTS. S. cerevisiae TIM10 strain growth, BacTiter-Glo luminescence, 24 h. inhibition, % at 10 µM. 330,000 compounds, 1.4% hits;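 active = inhibition of 40% or more at the single tested concentration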;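 note: wild-type TIM10 isogenic control strain grown at permissive 25 °C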
SKKanGAS inh = S. pyogenes SKKanGAS growth inhibitors in kanamycin, primary screen, streptokinase expression inhibitor project, SKKanGAS strain, BacTiter-Glo luminescence. inhibition, % at 7.5 µM. 6 h. 300,000 compounds, 1.3% hits;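 active = mean replicate score, as percent of positive control median, at least 50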;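 note: strain carries kanamycin resistance gene driven by streptokinase promoter and grows in 40 µg/ml kanamycin; loss of luminescence reflects streptokinase promoter inhibition or plain growth inhibition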
NLRP3 yeast inh = NALP3 inflammasome inhibitors in reconstituted yeast, primary screen, luminescence, uHTS | Yeast reconstituted NLRP3/ASC/caspase-1, beta-gal luminescence, 24 h | inhibition, % at 10 µM | 330,000 compounds, 0.39% hits | AID 2825, 2010;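 active = inhibition of 50% or more; inactive = inhibition below 50%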
tim23-1 inh = growth inhibitors of tim23-1 mutant yeast, primary screen, luminescence, uHTS | AID 463212, 2010 | 330,000 compounds, 1.3% hits | S. cerevisiae tim23-1 growth, BacTiter-Glo luminescence, 24 h | inhibition, % at 20 µM;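 active = growth inhibition of the mutant yeast at or above 50%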;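 note: temperature-sensitive mutant grown at 25 °C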
PfHsp90 yeast 2 = growth inhibition of PfHsp90-expressing yeast, primary screen, antimalarial PfHsp90 inhibitor project, S. cerevisiae, BacTiter-Glo luminescence, single point, set 2. BacTiter-Glo ATP, 48 h; yeast lacking PDR1 and PDR3 efflux regulators. inhibition, % at 9.4 µM. 310,000 compounds, 0.32% hits. AID 504621, 2011;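 active = every replicate shows inhibition above about 80%, whatever the replicate mean, limit read from the data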
tim10-1 conf = growth inhibitors of tim10-1 mutant yeast, confirmation, single concentration, luminescence, S. cerevisiae; AID 463213, 2010; 7,400 compounds, 56% hits; S. cerevisiae tim10-1 ts strain growth, BacTiter-Glo, 24 h; shares compounds with tim10-1 inh; inhibition, % at 20 µM;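 active = inhibition of yeast growth at or above a set limit in either of two repeat tests at 20 µM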;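 note: tim10-1 mutant grown at permissive 25 °C to find synthetic lethal compounds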
TIM10 conf = growth inhibitors of wild-type TIM10 yeast, confirmation, counter-screen for tim10-1 synthetic lethality project, single concentration, luminescence, S. cerevisiae | inhibition, % at 10 µM | AID 463215, 2010 | 4,600 compounds, 63% hits | S. cerevisiae tim10 strain growth, BacTiter-Glo luminescence, 24 h | shares compounds with TIM10 inh;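 active = inhibition of yeast growth at or above a set limit in either of two replicates at 10 µM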; note: this counterscreen used the strain with wild-type TIM10
tim23-1 confirm = tim23-1 mutant yeast growth inhibitors, confirmation, luminescence, single concentration; 4,400 compounds, 83% hits; inhibition, % at 20 µM; S. cerevisiae tim23-1 growth, BacTiter-Glo luminescence, 24 h; AID 463218, 2010; shares compounds with tim23-1 inh;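 active = inhibition above about 39% in either of two replicate wells at 20 µM, limit read from the data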;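 note: temperature-sensitive tim23-1 mutant grown at 25 °C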
Large screens that a line does not name were inactive (follow-up assays come after a bar, where shown). Shown are actives, neighbours in structure and some others; about 4.6% of the full set was active somewhere.

CCOC(=O)c1c(C)oc2c1c(C=NCCO)c(O)c1ccccc12	none (no result: tim10-1 inh, TIM10 inh, NLRP3 yeast inh, tim23-1 inh)
Cc1ccc(S(=O)(=O)Nc2ncnc3ccccc23)cc1	none
COc1cccc2c1Oc1ncccc1N(C(=O)CCC(=O)NCc1ccc(C)cc1)C2	none
N/C(Cc1ccc([N+](=O)[O-])cc1)=N\OC(=O)c1ccc([N+](=O)[O-])cc1	tim10-1 inh 59.3, TIM10 inh 84.0, tim23-1 inh 67.4 | tim10-1 conf 74.3 | TIM10 conf 85.8 | tim23-1 confirm 84.1
C=CCNC(=S)NNC(=O)c1ccc(OCCC)cc1	none
C=CCn1c(SCc2cccc(C#N)c2)nnc1-c1ccccc1O	none
CCCNC(=O)c1oc2ccc3c(c2c1C)C(O)CC(C)(C)O3 (configuration not stated)	none
Oc1ccc(C[C@@H]2CNCCN2CCc2cc(C(F)(F)F)cc(C(F)(F)F)c2)cc1	none
COc1ccc([N+](=O)[O-])c(S(=O)(=O)c2ccc(Cl)cc2)n1	tim10-1 inh 74.5, TIM10 inh 83.5, tim23-1 inh 52.6, PfHsp90 yeast 2 109.0 | tim10-1 conf 73.3 | TIM10 conf 93.6 | tim23-1 confirm 85.5
CN1CCN(C2=C(NS(=O)(=O)c3cccs3)C(=O)c3ccccc3C2=O)CC1	none
C=CC[n+]1c(-c2ccc(Cl)cc2Cl)csc1Nc1ccc(NC(C)=O)cc1	tim10-1 inh 59.5, tim23-1 inh 66.7 | tim10-1 conf 58.5 | tim23-1 confirm 78.5
CC(=O)/C=C/c1ccccc1Oc1c(F)c(F)nc(F)c1F	tim10-1 inh 45, tim23-1 inh 54 | tim10-1 conf 41 | tim23-1 confirm 40
O=[N+]([O-])/C=C/c1cn(Cc2ccc(F)cc2)c2ccccc12	tim10-1 inh 72.5, TIM10 inh 69.3, tim23-1 inh 65.5 (no result: PfHsp90 yeast 2) | tim10-1 conf 66.0 | TIM10 conf 73.9 | tim23-1 confirm 71.3
O=C(CCN1CCOCC1)NNC(=O)c1ccc(Cl)c([N+](=O)[O-])c1	none (no result: SKKanGAS inh, PfHsp90 yeast 2)
COc1cc(Nc2ccccn2)cc(C(=O)Nc2cccc(C(F)(F)F)c2)c1	tim10-1 inh 49, tim23-1 inh 51 | tim10-1 conf 36 | tim23-1 confirm 65
CC(=O)Nc1cccc(C(=O)OCC(=O)NNC(=O)c2ccc([N+](=O)[O-])cc2)c1	none
Cc1nnc(NC(=O)C2COc3ccccc3O2)s1 (configuration not stated)	none (no result: PfHsp90 yeast 2)
Cc1nnc(C)n1/N=C/c1cc(Br)cc(Br)c1O	tim10-1 inh 56, TIM10 inh 63, tim23-1 inh 63, PfHsp90 yeast 2 101 | tim10-1 conf 32 | TIM10 conf inactive | tim23-1 confirm 85
CC1=NN(c2ccc(Cl)cc2)C(=O)C1C(c1cccc(O)c1)c1c(C)[nH]n(-c2ccc(Cl)cc2)c1=O (configuration not stated)	tim10-1 inh 48.0, tim23-1 inh 57.1 | tim10-1 conf inactive | tim23-1 confirm 51.4
COCOc1ccc(/C=C/C(=O)c2c(OCOC)cc(OCOC)c(CC=C(C)C)c2O)cc1OCOC	none (no result: PfHsp90 yeast 2)
COc1ccc(-n2c(C)cc(/C=C3/SC(=S)N(C)C3=O)c2C)cc1	none (no result: tim10-1 inh, TIM10 inh, NLRP3 yeast inh, tim23-1 inh)
O=C1c2ccc([N+](=O)[O-])cc2S(=O)(=O)N1Cc1ccccc1	tim10-1 inh 72, TIM10 inh 53, tim23-1 inh 76 | tim10-1 conf 69 | TIM10 conf 43 | tim23-1 confirm 86
NS(=O)(=O)c1ccc(N=Nc2c(O)ccc3ccccc23)cc1	none
N#Cc1ccc(CN2CCN(c3ccc(S(=O)(=O)N4CCCC4)cn3)CC2)cc1	none (no result: SKKanGAS inh)
O=C(Oc1ccc(Br)cc1C(=S)N1CCOCC1)c1ccc([N+](=O)[O-])cc1[N+](=O)[O-]	tim10-1 inh 71, TIM10 inh 68, tim23-1 inh 67 | tim10-1 conf 77 | TIM10 conf 78 | tim23-1 confirm 84
N/C(=N\OC(=O)COc1ccccc1Cl)c1ccc(Cl)cc1	tim10-1 inh 69.5, TIM10 inh 54.1, tim23-1 inh 60.2 | tim10-1 conf 49.0 | TIM10 conf 42.5 | tim23-1 confirm 76.2
NC(=O)c1c(NC(=O)c2cccs2)sc2c1CCCCCC2	tim10-1 inh 46.2, tim23-1 inh 58.8 | tim10-1 conf inactive | tim23-1 confirm 58.5
CC(NC(=O)c1ccc([N+](=O)[O-])o1)C1CC2CCC1C2 (configuration not stated)	tim10-1 inh 75, TIM10 inh 63, tim23-1 inh 62 (no result: SKKanGAS inh) | tim10-1 conf 79 | TIM10 conf 68 | tim23-1 confirm 48
C=CC[n+]1c(-c2ccc(Cl)cc2Cl)csc1Nc1c(C)n(C)n(-c2ccccc2)c1=O	tim10-1 inh 48.8, tim23-1 inh 52.3 | tim10-1 conf 37.7 | tim23-1 confirm 49.0
O=C(O/N=C1\C(=O)N(c2ccccc2)c2ccccc21)C1CC1	tim10-1 inh 46.8, tim23-1 inh 68.9 | tim10-1 conf 44.4 | tim23-1 confirm 64.4
N/C(=N\OC(=O)C1CCCCC1)c1ccc(Cl)cc1	tim10-1 inh 62.7, TIM10 inh 48.0, tim23-1 inh 53.2 | tim10-1 conf 52.6 | TIM10 conf 43.3 | tim23-1 confirm 38.0
CC1=NN(C(N)=S)C(=O)C1N=Nc1ccc(Cl)cc1Cl (configuration not stated)	tim10-1 inh 57.0, TIM10 inh 46.4, tim23-1 inh 64.1 | tim10-1 conf 55.8 | TIM10 conf 58.0 | tim23-1 confirm 73.2
O=C(CCC(=O)N(CC(=O)NC1CCCCC1)Cc1cccs1)Nc1nccs1	none
CC(C)(C)c1cc(-c2nc(N)nc(N)n2)cc(C(C)(C)C)c1	tim10-1 inh 51.3, TIM10 inh 41.8, tim23-1 inh 63.9 | tim10-1 conf 48.7 | TIM10 conf inactive | tim23-1 confirm 61.3
O=C(COC(=O)C12CC3CC(CC(C3)C1)C2)Nc1ccc(OC(F)F)cc1	tim10-1 inh 44, TIM10 inh 57, tim23-1 inh 59 | tim10-1 conf inactive | TIM10 conf 46 | tim23-1 confirm 62
